# This is part of a sample that, as a whole, favours compounds with a hit. Of some 83,000 tested, about 20% had one in any assay.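 How to read the values: 0–100, growth inhibition (40 = 60% inhibited); 0, no net growth; -100 to 0, cell death (-40 = 40% of starting cells died; -100 = all dead).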 Calls of active or inactive are those of the source.
# System: SW-620 colon
# Experiment: NCI-60 one-dose screen, 48 h (100 = growth as untreated, 0 = no growth, -100 = all killed)
# Conditions: 10 µM unless noted
# Experimental: Growth inhibition of the SW-620 human tumor cell line is measured as a screen for anti-cancer activity. Cells are grown in 96 well plates and exposed to the test compound for 48 hours. Compounds are tested at a single concentration, which is 10^-5 M for most compounds. The reported endpoint is percent growth (GI% or GIPRCNT), where numbers from 0 - 100% represent growth inhibition, and numbers from -100% - 0 represent cell death. For example, a value of 40 represents 60% growth inhibition. A value of 0 means no net growth occurred over the course of the experiment. A value of -40 indicates 40% of cells at the beginning of the experiment died by the end of the experiment. A value of -100 means all cells are dead at the end of the experiment.
# NCI-60 Human Tumor Cell Lines Screen was performed using the standard one-dose NCI protocol, which is described in more detail at https://dtp.cancer.gov/discovery_development/nci-60/default.htm.
# Compounds with GIPRCNT values below 10 were considered active. Activity score was based on GIPRCNT using the following formula: […]
# Score is 0 for GIPRCNT values of 100 or above, 50 for GIPRCNT values of 0, and 100 for GIPRCNT values of -100.
row,SMILES,growth
1,CC(C)CCNC(=O)Cn1cccc(NC(=O)OCc2ccccc2)c1=O,108% (inactive)
2,c1ccc(CNc2c3ccccc3nc3ccccc23)cc1,24.5% (inactive)
3,CCSc1nc(NC)c2cc(-c3ccc(C(F)(F)F)cc3)ccc2n1,105% (inactive)
4,CNC(=O)c1cc(Oc2ccc3nc(NC(C)=O)sc3c2)ccn1,112% (inactive)
5,C=CCn1c(SCC(=O)Nc2ccc(C(=O)/C=C/c3cc4cc(OC)ccc4nc3Cl)cc2)nnc1-c1ccc(Br)cc1,92% (inactive)
6,CCOC(=O)c1nc(Nc2ccc(NC(=O)Nc3ccc(F)cc3)cc2)c2ccccc2n1,96.9% (inactive)
7,COc1ccc(-c2csc(NC(=O)CSc3nc(-c4ccccc4)cc(=O)[nH]3)n2)cc1,93.5% (inactive)
8,COc1ccc(-c2nc3c(c(-c4ccccc4)nn3-c3ccccc3)c(-c3ccc(N4CCOCC4)cc3)c2C#N)cc1,90.4% (inactive)
9,COc1ccc2c(O)c(/C=C3\N=Nc4ccccc43)oc2c1C[C@@H]1CCNC[C@H]1F,6.01% (active)
10,O=C(c1ccc(-c2nc(CSc3nc4ccccc4s3)no2)cc1)N1CCSCC1,82.4% (inactive)
11,N=C(N)c1ccc(-c2ccc(-c3ccc(F)cc3)o2)o1,-36.7% (active)
12,COc1cc(CNC(=O)/C=C/C=C/c2ccc3c(c2)OCO3)ccc1OCc1cn(-c2ccc(C)c(C)c2)nn1,92.1% (inactive)
13,O=C1c2cccc3cccc(c23)C(=O)N1N1C(=O)c2cccc3c(N4CCOCC4)ccc(c23)C1=O,100% (inactive)
14,COc1ccc(-c2nn(-c3ccccc3)cc2/C=C2/SC(=S)N(C)C2=O)cc1,66.8% (inactive)
15,O=C(NCCCCNC(=O)OCc1ccc2c(Cl)cc(Cl)c(O)c2n1)OCc1ccc2c(Cl)cc(Cl)c(O)c2n1,19.5% (inactive)
16,CC(=O)OCc1nc(C#N)c(N(C)C)o1,101% (inactive)
17,COc1ccc2[nH]cc(-c3nc(-c4c[nH]c5ccncc45)cs3)c2c1,-61.4% (active)
18,Cc1cccc(Cl)c1NC(=O)c1ccc2nc(NC(=O)NCCN(C)C)sc2c1,103% (inactive)
19,COC(=O)/C(CCC=C(C)C)=C1\[C@@H](OC(C)=O)C[C@@]2(C)[C@H]1C[C@@H](O)[C@H]1[C@@]3(C)CC[C@H](NCCN)[C@@H](C)[C@@H]3CC[C@@]12C,85.4% (inactive)
20,COc1ccc2c(c1)[n+]([O-])c(C(=O)/C=C/C=C(\Cl)c1cc(OC)c(OC)c(OC)c1)c(C)[n+]2[O-],103% (inactive)

row,SMILES,growth
1,COC(=O)/C=C1/SC(=Nc2ccc(C)cc2)N(CCc2c[nH]c3ccc(O)cc23)C1=O,44.2% (inactive)
2,C#CCOc1cccc(Nc2ncnc3c(NC(=O)C=C)cccc23)c1,15.2% (inactive)
3,COc1ccc2c(O)c(/C=C3\N=Nc4ncccc43)oc2c1C[C@H]1CCNC[C@H]1F,-15.5% (active)
4,CC12CCC3c4ccccc4CCC3(CO1)C2 (stereo not given),106% (inactive)
5,COC1C[C@H](O[C@@H]2C[C@H](O[C@@H]3C[C@H](O[C@@H]4C(=O)c5c(cc6cc(O[C@H]7C[C@@H](O[C@H]8C[C@@H](O)[C@H](O)C(C)O8)[C@H](O)C(C)O7)c(C)c(O)c6c5O)C[C@H]4C(OC)C(=O)[C@@H](O)[C@@H](C)O)OC(C)[C@H]3O)OC(C)[C@@H]2O)OC(C)[C@@H]1O (stereo not given in full),9.73% (active)
6,COc1ccccc1Nc1nc2c(s1)C1=CC[C@H]3[C@@H]4CC[C@H]([C@H](C)CCCC(C)C)[C@@]4(C)CC[C@@H]3[C@@]1(C)CC2,101% (inactive)
7,Cc1ccc(Sc2oc(-c3ccc(C)cc3)nc2[P+](c2ccccc2)(c2ccccc2)c2ccccc2)cc1,-5.3% (active)
8,O=C(CN1C(=O)CCC1=O)Nc1ncc(Cc2ccc(F)cc2)s1,102% (inactive)
9,CCCCCCNC(=O)Oc1ccc(/C(=C(/C)Cc2ccc(OC)cc2)c2ccc(OCCCN(C)C)cc2)cc1,-21.8% (active)
10,C=C1C(=O)O[C@H]2[C@H]1CC/C(COC(=O)NCc1ccc(Cn3c(=O)sn(CCI)c3=O)cc1)=C\CC[C@@]1(C)O[C@@H]21,-2.89% (active)
11,OCc1cccc(-c2ccc3ncc(-c4nc(NC5CC5)ncc4F)n3c2)c1,0.326% (active)
12,CCCCCC(=O)OCC(=O)O[C@@H]1C[C@]2(C(C)C)O[C@@]1(C)[C@@H]1CC[C@@H](C)[C@H]1[C@@H]2OC(=O)/C=C/c1ccccc1,48.9% (inactive)
13,COCCNC(=O)c1ccc(-c2nc3ccc4[nH]ncc4c3c3c2CCCC3)cc1,11% (inactive)
14,COc1cc(/C=C\c2cc(/C=C\c3ccc(O)c(OC)c3)n(C(=O)COc3ccc(Cl)cc3Cl)n2)ccc1O,16.7% (inactive)
15,Cc1nn(-c2ccccc2)c(Oc2ccccn2)c1-c1nc2ccccc2s1,105% (inactive)
16,COc1ccc(/C=C2\COc3ccc(O)cc3C2=O)c(OC)c1OC,38.9% (inactive)
17,C#CCn1cnc2c(Nc3cccc(NC(=O)C=C)c3)ncnc21,99.6% (inactive)
18,C=CCc1c(O)c(C(=O)/C=C/c2ccc(Cl)cc2)c(OC)c2ccoc12,37.3% (inactive)
19,COc1cnc2c(c1)C(=O)c1c-2n(CCCNCCO)c(=O)c2ccncc12,9.91% (active)
20,O=C(O)/C(=C\c1ccc(Cl)cc1)c1ccc(Cl)cc1,106% (inactive)
